# Data reported in PubChem BioAssay (EPA / NIEHS).
# Where “and” joins values, the source holds several entries; their conditions need not be identical. Identical values can stand only once. The source holds several records for some structures; these can differ, active in one and inactive in another. Calls of active or inactive are those of the source. The calls were made as follows: active = hit-call score of the fitted dose curve at least 0.9, where 1 is the maximum; inactive = score below 0.9.
# Experiment: ATG_TCF_b_cat_CIS: Attagene CIS-FACTORIAL HepG2 Assay for human T-Cell-Factor with beta-catenin (TCF/b-cat) (AID 2282965)
# Settings: HepG2 TCF/beta-catenin cis-reporter transcription, actives raise or lower the signal
# Outline: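 HepG2, transient MRTU transfection, cis-element-driven reporters (endogenous TFs). 24 h compound exposure. Readout: reporter mRNA by RT-PCR + 6-FAM primer extension, HpaI digest, capillary electrophoresis. Gain/loss fit vs DMSO baseline.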
Structure (SMILES),AC50,outcome
O=c1c(-c2ccc(O)cc2)coc2cc(O)ccc12,27.9 µM (active),inactive
Cc1ccc(S(=O)(=O)O)c(C)c1,–,inactive
CCCCOCCO,–,inactive
C=C(C)C(=O)OCCC(F)(F)C(F)(F)C(F)(F)C(F)(F)C(F)(F)C(F)(F)F,–,inactive
C[C@@H]1C[C@H]2[C@@H]3CCC4=CC(=O)C=C[C@]4(C)[C@@]3(F)[C@@H](O)C[C@]2(C)[C@@]1(O)C(=O)COP(=O)(O)O,–,inactive
COc1cc(CCC(=O)CC(=O)CCc2ccc(O)c(OC)c2)ccc1O,–,inactive
FC(F)(I)C(F)(F)C(F)(F)C(F)(F)C(F)(F)C(F)(F)I,11.1 µM (active),–
CCCCCCCCOC(=O)CCCCCCCCC(=O)OCCCCCCCC,–,inactive
CCc1ccc(CCOc2ccc(CC3SC(=O)NC3=O)cc2)nc1 (configuration not stated),–,inactive
Nc1cccc2c(N)cccc12,–,inactive
CC(O)C(=O)O (configuration not stated),–,inactive
O=C(O)c1ccccc1C(c1ccc(O)cc1)c1ccc(O)cc1,166 µM (active),inactive
CN1CCN(c2ccccc2/C=C2\SCCN(c3ccc(Cl)c(Cl)c3)C2=O)CC1,–,inactive
CCC(C)(C)C1CCC(O)CC1 (configuration not stated),100 µM (active),inactive
CN1CCC[C@H]1c1cccnc1,–,inactive
CCCCCCCCCCCCCCCS(=O)(=O)Oc1ccccc1,–,inactive
CCCCCCCCCCCCc1ccccc1S(=O)(=O)O,–,inactive
CCCCCCCC(=O)O,–,inactive

Structure (SMILES),AC50,outcome
CC[C@H](c1ccc(O)cc1)[C@@H](CC)c1ccc(O)cc1,9.79 µM (active) and 15.4 µM (active) and 11.1 µM (active),inactive
CCCCC[C@H](O)CC(=O)CCc1ccc(O)c(OC)c1,–,inactive
CC(C)(C)c1cc(C(C)(C)C)c(O)c(C(C)(C)C)c1,87.1 µM (active),inactive
CCCOC(=O)c1ccc(O)cc1,–,inactive
CCC(=C(c1ccc(O)cc1)c1ccc(OCCN(C)C)cc1)c1ccccc1,3.39 µM (active),inactive
CC[C@H](C)[C@@H](C(=O)O)n1sc2ccccc2c1=O,–,inactive
O=C(O)Cc1cc(I)c(Oc2cc(I)c(O)c(I)c2)c(I)c1,–,inactive
O=C1OC2(c3ccccc31)c1cc(Br)c(O)c(Br)c1Oc1c2cc(Br)c(O)c1Br,–,inactive
c1ccc2cc3c(ccc4ccccc43)cc2c1,–,inactive
ClC1=C(Cl)C(Cl)(Cl)C(Cl)=C1Cl,15.4 µM (active),inactive
c1ccc2c(c1)ccc1ccccc12,–,inactive
NCC(F)(F)C(F)(F)C(F)(F)C(F)(F)C(F)(F)C(F)(F)C(F)(F)F,–,inactive
CCCCCCC(=O)O,–,inactive
CCOC(=O)CC(O)(CC(=O)OCC)C(=O)OCC,–,inactive
OCCC(F)(F)C(F)(F)C(F)(F)C(F)(F)C(F)(F)C(F)(F)F,–,inactive
CC#C[C@]1(O)CC[C@H]2[C@@H]3CCC4=CC(=O)CCC4=C3[C@@H](c3ccc(N(C)C)cc3)C[C@@]21C,11.3 µM (active) and 26.2 µM (active),–
OCCC(F)(F)C(F)(F)C(F)(F)C(F)(F)C(F)(F)C(F)(F)C(F)(F)C(F)(F)F,33.4 µM (active),inactive

# Experiment: ATG_TAL_CIS: Attagene CIS-FACTORIAL HepG2 Assay for human TAL Basal Promoter (AID 2282966);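 also: background control endpoint measuring basal TAL promoter reporter mRNA not a specific factor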
# Settings: HepG2 Attagene cis-factorial TAL promoter reporter; actives raise or lower the signal
# Outline: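 Transiently transfected HepG2 (cis-regulated reporter units), 24 h treatment, mRNA read by fluorescent CE after RT-PCR; bidirectional fit, DMSO baseline.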
Structure (SMILES),outcome,AC50
O=c1c(-c2ccc(O)cc2)coc2cc(O)ccc12,inactive,–
Cc1ccc(S(=O)(=O)O)c(C)c1,inactive,–
CCCCOCCO,inactive,–
C=C(C)C(=O)OCCC(F)(F)C(F)(F)C(F)(F)C(F)(F)C(F)(F)C(F)(F)F,inactive,–
C[C@@H]1C[C@H]2[C@@H]3CCC4=CC(=O)C=C[C@]4(C)[C@@]3(F)[C@@H](O)C[C@]2(C)[C@@]1(O)C(=O)COP(=O)(O)O,inactive,–
COc1cc(CCC(=O)CC(=O)CCc2ccc(O)c(OC)c2)ccc1O,inactive,–
FC(F)(I)C(F)(F)C(F)(F)C(F)(F)C(F)(F)C(F)(F)I,inactive,–
CCCCCCCCOC(=O)CCCCCCCCC(=O)OCCCCCCCC,inactive,–
CCc1ccc(CCOc2ccc(CC3SC(=O)NC3=O)cc2)nc1 (configuration not stated),inactive,–
Nc1cccc2c(N)cccc12,inactive,–
CC(O)C(=O)O (configuration not stated),inactive,–
O=C(O)c1ccccc1C(c1ccc(O)cc1)c1ccc(O)cc1,inactive,–
CN1CCN(c2ccccc2/C=C2\SCCN(c3ccc(Cl)c(Cl)c3)C2=O)CC1,inactive,–
CCC(C)(C)C1CCC(O)CC1 (configuration not stated),inactive,–
CN1CCC[C@H]1c1cccnc1,inactive,–
CCCCCCCCCCCCCCCS(=O)(=O)Oc1ccccc1,inactive,–
CCCCCCCCCCCCc1ccccc1S(=O)(=O)O,inactive,–
CCCCCCCC(=O)O,inactive,–

Structure (SMILES),outcome,AC50
CC[C@H](c1ccc(O)cc1)[C@@H](CC)c1ccc(O)cc1,inactive,–
CCCCC[C@H](O)CC(=O)CCc1ccc(O)c(OC)c1,inactive,–
CC(C)(C)c1cc(C(C)(C)C)c(O)c(C(C)(C)C)c1,inactive,–
CCCOC(=O)c1ccc(O)cc1,inactive,–
CCC(=C(c1ccc(O)cc1)c1ccc(OCCN(C)C)cc1)c1ccccc1,inactive,10.4 µM (active)
CC[C@H](C)[C@@H](C(=O)O)n1sc2ccccc2c1=O,inactive,–
O=C(O)Cc1cc(I)c(Oc2cc(I)c(O)c(I)c2)c(I)c1,inactive,67 µM (active)
O=C1OC2(c3ccccc31)c1cc(Br)c(O)c(Br)c1Oc1c2cc(Br)c(O)c1Br,inactive,–
c1ccc2cc3c(ccc4ccccc43)cc2c1,inactive,–
ClC1=C(Cl)C(Cl)(Cl)C(Cl)=C1Cl,inactive,15 µM (active)
c1ccc2c(c1)ccc1ccccc12,inactive,–
NCC(F)(F)C(F)(F)C(F)(F)C(F)(F)C(F)(F)C(F)(F)C(F)(F)F,inactive,–
CCCCCCC(=O)O,inactive,–
CCOC(=O)CC(O)(CC(=O)OCC)C(=O)OCC,inactive,–
OCCC(F)(F)C(F)(F)C(F)(F)C(F)(F)C(F)(F)C(F)(F)F,inactive,–
CC#C[C@]1(O)CC[C@H]2[C@@H]3CCC4=CC(=O)CCC4=C3[C@@H](c3ccc(N(C)C)cc3)C[C@@]21C,inactive,14.7 µM (active)
OCCC(F)(F)C(F)(F)C(F)(F)C(F)(F)C(F)(F)C(F)(F)C(F)(F)C(F)(F)F,inactive,–
